# Data reported in PMC12350791.
# How the values were obtained:
# Assay in all cases: cross-linking mass spectrometry
# Details in all cases: DSBSO, in cells or nuclear extract, not told apart
# USP39 = USP39 (UniProt Q53GS9)
# SF1 = SF1 (UniProt Q15637)
# SF3A1 = SF3A1 (UniProt Q15459)
# SF3B3 = SF3B3 (UniProt Q15393)
# SF3B2 = SF3B2 (UniProt Q13435)
# SMC4 = SMC4 (UniProt Q9NTJ3)
# SNRPD1 = SNRPD1 (UniProt P62314)
# SNRPD3 = SNRPD3 (UniProt P62318)
# SNU13 = SNU13 (UniProt P55769)
# SPC25 = SPC25 (UniProt Q9HBM1)
# SPG11 = SPG11 (UniProt Q96JI7)
# STAT5B = STAT5B (UniProt P51692)
# STK24 = STK24 (UniProt Q9Y6E0)
# SYMPK = SYMPK (UniProt Q92797)
# THOC1 = THOC1 (UniProt Q96FV9)
# THOC3 = THOC3 (UniProt Q96J01)
# THOC7 = THOC7 (UniProt Q6I9Y2)
# THRAP3 = THRAP3 (UniProt Q9Y2W1)
# TMED2 = TMED2 (UniProt Q15363)
# TMED4 = TMED4 (UniProt Q7Z7H5)
# TMED7 = TMED7 (UniProt Q9Y3B3)
# TMED9 = TMED9 (UniProt Q9BVK6)
# TSNAX = TSNAX (UniProt Q99598)
# TXLNG = TXLNG (UniProt Q9NUQ3)
# UBE2I = UBE2I (UniProt P63279)
# UQCRC2 = UQCRC2 (UniProt P22695)
# UXT = UXT (UniProt Q9UBK9)
# VIRMA = VIRMA (UniProt Q69YN4)
# VPS35 = VPS35 (UniProt Q96QK1)
# YWHAB = YWHAB (UniProt P31946)
# YWHAG = YWHAG (UniProt P61981)
# YWHAH = YWHAH (UniProt Q04917)
# YWHAZ = YWHAZ (UniProt P63104)
# ZC3H4 = ZC3H4 (UniProt Q9UPT8)
# TMED10, P49755, sequence (P49755 whole entry): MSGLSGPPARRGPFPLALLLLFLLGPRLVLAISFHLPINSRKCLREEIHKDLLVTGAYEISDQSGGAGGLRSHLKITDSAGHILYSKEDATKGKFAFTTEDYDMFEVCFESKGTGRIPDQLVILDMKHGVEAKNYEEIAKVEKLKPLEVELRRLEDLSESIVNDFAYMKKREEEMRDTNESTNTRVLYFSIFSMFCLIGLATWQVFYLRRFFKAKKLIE
# SF3B2, sequence (Q13435 whole entry): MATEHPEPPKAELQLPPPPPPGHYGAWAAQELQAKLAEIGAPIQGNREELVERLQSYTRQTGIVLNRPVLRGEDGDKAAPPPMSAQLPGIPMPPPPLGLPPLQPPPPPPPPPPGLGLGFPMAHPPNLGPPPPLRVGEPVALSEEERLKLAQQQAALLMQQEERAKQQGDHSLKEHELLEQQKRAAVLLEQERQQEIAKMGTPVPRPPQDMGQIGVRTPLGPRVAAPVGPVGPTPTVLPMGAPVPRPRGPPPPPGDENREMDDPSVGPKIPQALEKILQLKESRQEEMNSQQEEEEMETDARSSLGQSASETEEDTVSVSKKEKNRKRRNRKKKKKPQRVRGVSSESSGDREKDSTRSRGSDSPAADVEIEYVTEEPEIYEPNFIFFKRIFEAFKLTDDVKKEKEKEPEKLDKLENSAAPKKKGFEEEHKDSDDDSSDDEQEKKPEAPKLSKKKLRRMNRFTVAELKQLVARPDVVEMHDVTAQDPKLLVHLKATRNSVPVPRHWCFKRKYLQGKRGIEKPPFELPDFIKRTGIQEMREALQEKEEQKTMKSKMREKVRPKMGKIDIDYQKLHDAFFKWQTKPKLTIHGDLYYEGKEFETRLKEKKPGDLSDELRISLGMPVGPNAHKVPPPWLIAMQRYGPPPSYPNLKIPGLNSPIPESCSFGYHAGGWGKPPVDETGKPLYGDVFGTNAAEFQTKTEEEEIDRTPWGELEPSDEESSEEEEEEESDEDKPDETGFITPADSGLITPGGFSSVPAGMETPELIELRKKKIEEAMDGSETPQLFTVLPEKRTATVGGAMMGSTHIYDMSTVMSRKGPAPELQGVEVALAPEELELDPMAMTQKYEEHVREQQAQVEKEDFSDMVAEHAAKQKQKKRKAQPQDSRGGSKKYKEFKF
# SF3B2, Q13435, sequence (Q13435 whole entry): as above
# THOC5, Q13769, sequence (Q13769 whole entry): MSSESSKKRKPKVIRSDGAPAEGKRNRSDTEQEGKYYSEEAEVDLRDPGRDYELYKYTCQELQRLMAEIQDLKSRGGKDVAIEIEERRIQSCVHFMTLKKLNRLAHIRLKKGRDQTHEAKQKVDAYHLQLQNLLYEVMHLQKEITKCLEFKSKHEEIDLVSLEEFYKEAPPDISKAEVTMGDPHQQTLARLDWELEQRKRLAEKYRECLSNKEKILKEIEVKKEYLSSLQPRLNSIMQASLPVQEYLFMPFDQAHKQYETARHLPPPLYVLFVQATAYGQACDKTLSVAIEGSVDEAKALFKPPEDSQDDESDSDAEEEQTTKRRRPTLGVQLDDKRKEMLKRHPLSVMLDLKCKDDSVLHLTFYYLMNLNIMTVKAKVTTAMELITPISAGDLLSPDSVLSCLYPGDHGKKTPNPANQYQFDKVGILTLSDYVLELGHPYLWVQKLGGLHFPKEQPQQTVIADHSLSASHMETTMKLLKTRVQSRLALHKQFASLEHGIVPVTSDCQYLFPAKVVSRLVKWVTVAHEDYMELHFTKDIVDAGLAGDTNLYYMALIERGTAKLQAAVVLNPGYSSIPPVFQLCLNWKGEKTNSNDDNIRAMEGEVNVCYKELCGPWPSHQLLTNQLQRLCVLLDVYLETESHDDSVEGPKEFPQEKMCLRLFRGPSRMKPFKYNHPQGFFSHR
# YWHAZ, sequence (P63104 whole entry): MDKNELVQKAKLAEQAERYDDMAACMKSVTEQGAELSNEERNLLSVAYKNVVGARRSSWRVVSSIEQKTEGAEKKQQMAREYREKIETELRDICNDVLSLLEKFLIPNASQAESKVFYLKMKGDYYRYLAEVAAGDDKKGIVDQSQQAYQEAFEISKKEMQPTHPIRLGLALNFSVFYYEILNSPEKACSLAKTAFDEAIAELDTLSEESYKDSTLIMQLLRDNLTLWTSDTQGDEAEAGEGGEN
# SF3A1, sequence (Q15459 whole entry): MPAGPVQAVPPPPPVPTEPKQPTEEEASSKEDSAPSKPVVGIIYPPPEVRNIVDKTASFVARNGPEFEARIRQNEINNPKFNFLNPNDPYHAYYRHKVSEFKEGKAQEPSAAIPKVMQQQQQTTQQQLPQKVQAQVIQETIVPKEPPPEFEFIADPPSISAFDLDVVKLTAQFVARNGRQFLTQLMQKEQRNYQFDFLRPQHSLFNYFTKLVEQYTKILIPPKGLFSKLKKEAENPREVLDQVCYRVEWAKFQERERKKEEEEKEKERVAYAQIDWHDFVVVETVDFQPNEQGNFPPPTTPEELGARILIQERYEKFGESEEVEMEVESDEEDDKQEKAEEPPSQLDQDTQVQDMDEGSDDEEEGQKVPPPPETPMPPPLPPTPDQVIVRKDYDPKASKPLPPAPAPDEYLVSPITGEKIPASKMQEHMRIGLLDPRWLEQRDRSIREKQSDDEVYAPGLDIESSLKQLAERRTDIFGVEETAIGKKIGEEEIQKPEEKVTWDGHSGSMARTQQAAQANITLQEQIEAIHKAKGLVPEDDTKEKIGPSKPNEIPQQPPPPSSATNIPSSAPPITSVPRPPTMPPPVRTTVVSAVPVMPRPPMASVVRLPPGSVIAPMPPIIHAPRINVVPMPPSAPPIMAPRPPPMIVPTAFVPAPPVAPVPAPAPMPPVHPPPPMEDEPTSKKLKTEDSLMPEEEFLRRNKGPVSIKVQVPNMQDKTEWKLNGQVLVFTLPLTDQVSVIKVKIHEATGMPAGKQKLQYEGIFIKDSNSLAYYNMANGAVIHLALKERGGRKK
# SF3A3, Q12874, sequence (Q12874 whole entry): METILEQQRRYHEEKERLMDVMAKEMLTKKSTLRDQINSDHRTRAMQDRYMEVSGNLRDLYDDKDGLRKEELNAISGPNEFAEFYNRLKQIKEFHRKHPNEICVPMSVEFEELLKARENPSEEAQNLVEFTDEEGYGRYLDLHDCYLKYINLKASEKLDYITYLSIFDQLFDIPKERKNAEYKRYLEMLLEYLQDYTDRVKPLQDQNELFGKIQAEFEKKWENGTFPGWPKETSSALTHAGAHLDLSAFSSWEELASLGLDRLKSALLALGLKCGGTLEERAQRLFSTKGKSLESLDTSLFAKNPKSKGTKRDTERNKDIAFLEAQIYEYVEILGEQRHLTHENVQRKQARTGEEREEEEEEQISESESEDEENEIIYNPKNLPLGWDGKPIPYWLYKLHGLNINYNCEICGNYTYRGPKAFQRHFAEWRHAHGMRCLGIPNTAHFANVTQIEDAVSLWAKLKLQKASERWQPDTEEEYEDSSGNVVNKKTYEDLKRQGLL
# SF3B3, sequence (Q15393 whole entry): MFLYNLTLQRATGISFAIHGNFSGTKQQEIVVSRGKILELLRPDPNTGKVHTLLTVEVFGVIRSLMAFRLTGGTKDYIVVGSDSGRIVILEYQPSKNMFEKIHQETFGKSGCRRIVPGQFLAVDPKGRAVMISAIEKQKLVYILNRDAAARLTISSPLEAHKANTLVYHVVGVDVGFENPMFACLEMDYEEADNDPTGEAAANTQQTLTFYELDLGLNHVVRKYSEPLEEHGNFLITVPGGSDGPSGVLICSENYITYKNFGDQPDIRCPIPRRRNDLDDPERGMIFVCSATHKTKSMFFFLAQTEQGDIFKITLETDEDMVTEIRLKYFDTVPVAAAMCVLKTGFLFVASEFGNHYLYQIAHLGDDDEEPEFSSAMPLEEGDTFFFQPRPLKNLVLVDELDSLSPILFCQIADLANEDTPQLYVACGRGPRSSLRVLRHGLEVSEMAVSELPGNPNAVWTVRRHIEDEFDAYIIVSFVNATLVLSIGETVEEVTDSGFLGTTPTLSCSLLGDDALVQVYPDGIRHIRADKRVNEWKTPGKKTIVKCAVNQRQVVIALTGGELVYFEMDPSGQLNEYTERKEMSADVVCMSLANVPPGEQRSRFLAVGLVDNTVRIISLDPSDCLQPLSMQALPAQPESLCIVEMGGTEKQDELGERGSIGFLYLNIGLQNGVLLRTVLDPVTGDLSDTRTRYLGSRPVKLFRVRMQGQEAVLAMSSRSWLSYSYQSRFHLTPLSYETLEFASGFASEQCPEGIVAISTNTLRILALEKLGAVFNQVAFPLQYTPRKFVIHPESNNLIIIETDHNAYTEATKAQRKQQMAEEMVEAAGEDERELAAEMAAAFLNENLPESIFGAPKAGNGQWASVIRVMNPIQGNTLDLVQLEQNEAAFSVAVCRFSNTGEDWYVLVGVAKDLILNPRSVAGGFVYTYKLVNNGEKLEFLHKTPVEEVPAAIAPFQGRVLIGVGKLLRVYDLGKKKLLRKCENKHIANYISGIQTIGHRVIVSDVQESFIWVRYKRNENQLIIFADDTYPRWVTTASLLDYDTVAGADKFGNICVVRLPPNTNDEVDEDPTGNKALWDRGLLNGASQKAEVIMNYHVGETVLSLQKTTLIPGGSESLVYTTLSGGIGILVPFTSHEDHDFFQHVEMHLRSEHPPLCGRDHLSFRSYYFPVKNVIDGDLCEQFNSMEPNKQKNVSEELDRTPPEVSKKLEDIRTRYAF
# TMED2, Q15363, sequence (Q15363 whole entry): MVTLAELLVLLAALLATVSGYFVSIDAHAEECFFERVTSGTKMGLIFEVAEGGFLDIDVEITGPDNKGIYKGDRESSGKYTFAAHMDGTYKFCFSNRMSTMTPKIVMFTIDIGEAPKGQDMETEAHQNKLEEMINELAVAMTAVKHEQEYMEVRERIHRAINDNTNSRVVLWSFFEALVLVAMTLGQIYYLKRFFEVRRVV
# PDRG1, Q9NUG6, sequence (Q9NUG6 whole entry): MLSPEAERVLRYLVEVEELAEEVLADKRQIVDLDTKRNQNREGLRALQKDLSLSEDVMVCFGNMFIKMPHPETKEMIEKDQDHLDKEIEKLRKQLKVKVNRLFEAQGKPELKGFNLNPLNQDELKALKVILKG
# YWHAZ, P63104, sequence (P63104 whole entry): as the sequence (P63104 whole entry) above
substance,measurement,setting,value
"EFTUD2, Q15029",cross-linked residues,USP39,K646 - K308
"IREB2, P48200",cross-linked residues,SF1,K530 - K169
"SF3B2, Q13435",cross-linked residues,SF3A1,K275 - K55
same,cross-linked residues,SF3B3,K486 - K965
"SF3A2, Q15428",cross-linked residues,SF3A1,K190 - K264
"SF3A3, Q12874",cross-linked residues,SF3B2,K69 - K280
same,cross-linked residues,SF3B3,K496 - K974
"SF3B1, O75533",cross-linked residues,SF3B2,K1292 - K486
"NCAPH, Q15003",cross-linked residues,SMC4,K725 - K99
"SNRPB, P14678",cross-linked residues,SNRPD1,K54 - K44
"SNRPC, P09234",cross-linked residues,SNRPD3,K52 - K78
"PRPF6, O94906",cross-linked residues,SNU13,K775 - K113
"TBC1D9B, Q66K14",cross-linked residues,SPC25,K1066 - K90
"RPS16, P62249",cross-linked residues,SPG11,K60 - K942
"STAT5A, P42229",cross-linked residues,STAT5B,K86 - K86
"PDCD10, Q9BUL8",cross-linked residues,STK24,K70 - K347
"CSTF2, P33240",cross-linked residues,SYMPK,K189 - K490
"THOC7, Q6I9Y2",cross-linked residues,THOC1,K32 - S2
"THOC5, Q13769",cross-linked residues,THOC3,K223 - K171
same,cross-linked residues,THOC7,K223 - K159
"NDUFAF2, Q8N183",cross-linked residues,THRAP3,K57 - K668
"TMED10, P49755",cross-linked residues,TMED2,K145 - K129
same,cross-linked residues,TMED4,K145 - K152
same,cross-linked residues,TMED7,K169 - K91
"TMED2, Q15363",cross-linked residues,TMED4,K129 - K152
same,cross-linked residues,TMED9,K129 - K160
"TSN, Q15631",cross-linked residues,TSNAX,K219 - K269
"TXLNA, P40222",cross-linked residues,TXLNG,K216 - K191
"RANBP2, P49792",cross-linked residues,UBE2I,K2687 - K49
"COX5B, P10606",cross-linked residues,UQCRC2,K57 - K23
"PDRG1, Q9NUG6",cross-linked residues,UXT,K36 - K48
"WTAP, Q15007",cross-linked residues,VIRMA,K268 - K399
"ZC3H13, Q5T200",cross-linked residues,VIRMA,K1535 - K576
"VPS26A, O75436",cross-linked residues,VPS35,K30 - K44
"YWHAQ, P27348",cross-linked residues,YWHAB,K85 - K11
"YWHAB, P31946",cross-linked residues,YWHAG,K87 - K10
"YWHAZ, P63104",cross-linked residues,YWHAH,K9 - K91
"YWHAE, P62258",cross-linked residues,YWHAZ,K12 - K68
"YWHAG, P61981",cross-linked residues,YWHAZ,K77 - K9
"WDR82, Q6UXN9",cross-linked residues,ZC3H4,K181 - K935
